Reference: PubChem BioAssay (NCATS)
Records with an inconclusive call do not appear. Activity calls are given as the source filed them. The call rests on the fitted dose curve; in most records, active means well fitted inhibition curve with a large enough effect; inconclusive means small, poorly fitted or top-dose-only effect; inactive means flat fitted curve, though single readings scatter.

What follows are molecules tested against Ubiquitin carboxyl-terminal hydrolase 1 (Homo sapiens) (UniProt O94782) (assay: Inhibitors of USP1/UAF1: Pilot qHTS (AID 504865; further: nearly all actives have a fitted effect of over 35% in size;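 on activity change, negative = inhibition: rhodamine fluorescence freed from ubiquitin-rhodamine substrate followed over time; top concentration of the series differs between compounds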)). Settings: purified USP1/UAF1, Ub-rhodamine cleavage fluorescence; series mostly up to 114 µM; activity change, negative = inhibition: at the top concentration.
Ubiquitin carboxyl-terminal hydrolase 1 (Homo sapiens), sequence (O94782 whole entry, looked up): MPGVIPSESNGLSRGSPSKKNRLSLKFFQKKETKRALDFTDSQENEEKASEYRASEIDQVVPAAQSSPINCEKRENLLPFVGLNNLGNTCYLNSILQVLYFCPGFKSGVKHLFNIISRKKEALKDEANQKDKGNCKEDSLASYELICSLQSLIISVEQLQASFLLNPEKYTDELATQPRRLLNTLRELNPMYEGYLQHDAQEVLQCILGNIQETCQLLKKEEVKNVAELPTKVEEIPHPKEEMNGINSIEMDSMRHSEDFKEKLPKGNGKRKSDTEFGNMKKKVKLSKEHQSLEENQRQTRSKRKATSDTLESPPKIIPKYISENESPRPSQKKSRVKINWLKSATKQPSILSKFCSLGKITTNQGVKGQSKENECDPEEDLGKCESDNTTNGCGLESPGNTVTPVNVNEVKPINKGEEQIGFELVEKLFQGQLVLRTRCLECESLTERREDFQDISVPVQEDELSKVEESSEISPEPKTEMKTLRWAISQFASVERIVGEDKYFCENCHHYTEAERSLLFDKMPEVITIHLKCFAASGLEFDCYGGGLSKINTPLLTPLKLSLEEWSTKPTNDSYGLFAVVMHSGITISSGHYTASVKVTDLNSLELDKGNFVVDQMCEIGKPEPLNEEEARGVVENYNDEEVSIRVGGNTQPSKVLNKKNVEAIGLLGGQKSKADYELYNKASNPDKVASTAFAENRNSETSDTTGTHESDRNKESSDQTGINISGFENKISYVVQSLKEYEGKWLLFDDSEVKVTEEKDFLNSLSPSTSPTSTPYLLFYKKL
Text: Deubiquitinating enzymes (DUBs) are a class of enzymes that can cleave isopeptide bond formed between the C-terminal carboxylate of ubiquitin and a lysine side-chain amino group on the target protein. Among them, ubiquitin specific proteases (USPs) constitute the largest DUB family. Human USPs are emerging as promising targets for pharmacological intervention because of their connection to a number of human diseases, including prostate, colon and breast cancer (1, 2), pediatric acute lymphoblastic leukemia (3), and familial cylindromatosis (4). The advantage of inhibiting USPs lies in the potential specificity of therapeutic intervention that can lead to better efficacy and reduce nonspecific side effects.
In a collaboration between the University of Delaware and the NIH Chemical Genomics Center, a high-throughput screen assay was developed to screen for USP1/UAF1 inhibitors. This miniaturized assay has a fluorescent read-out and is used to screen the NIH Molecular Libraries Small Molecule Repository (MLSMR) in order to identify a small molecule that inhibits USP1.
NIH Chemical Genomics Center [NCGC]
NIH Molecular Libraries Probe Centers Network [MLPCN]
Assay Submitter (PI): Zhihao Zhuang, University of Delaware
1. Priolo, C., et al. (2006) The isopeptidase USP2a protects human prostate cancer from apoptosis. Cancer Res 66, 8625-8632
2. Popov, N., et al. (2007) The ubiquitin-specific protease USP28 is required for MYC stability. Nat Cell Biol 9, 765-774
3. De Pitta, C., et al. (2005) A leukemia-enriched cDNA microarray platform identifies new transcripts with relevance to the biology of pediatric acute lymphoblastic leukemia. Haematologica 90, 890-898
4. Kovalenko, A., et al. (2003) The tumour suppressor CYLD negatively regulates NF-kappaB signalling by deubiquitination. Nature 424, 801-805
3 microliters of reagents (buffer in columns 3 and 4 as negative control and 1nM USP1/UAF1 complex in columns 1, 2, and 5-48) are dispensed into Greiner black solid bottom 1536-well assay plates. Compounds are then transferred via Kalypsys pin tool equipped with 1536-pin array (10nl slotted pins, V&P Scientific, San Diego, CA). Following an incubation step of 15 min at room temperature, 1ul of Ub-Rho substrate (150nM final concentration) is added to initiate the reaction. The plates are immediately centrifuged at 1000 rpm for 15 seconds, and subsequently transferred to a ViewLux high-throughput CCD imager (PerkinElmer) wherein kinetic measurements of fluorescence are acquired using 480 nm excitation/540 nm emission filter set (6 reads every 60 seconds, see Table 1). All reagents are diluted in an assay buffer consisting of 50mM HEPES (pH 7.8), 0.5mM EDTA, 0.1 mg/ml BSA, 1mM TCEP, and 0.01% Tween-20.
On the % scale 0 is the no-effect control and ±100 the full control effect; potency means the concentration at half of the fitted maximal effect.

SMILES | activity change, negative = inhibition | Potency
COc1ccc2c(c1)/C(=C/c1cnc[nH]1)C(=O)N2 | -5.82% (inactive) | 
CCCn1c(=O)c2[nH]c(C3CCCC3)nc2n(CCCOC(=O)c2ccc(S(=O)(=O)F)cc2)c1=O | -5.73% (inactive) | 
O=[N+]([O-])c1cc(I)c(O)c(I)c1 | -12.5% (inactive) | 
CN1CCCC(=C(c2cccs2)c2cccs2)C1 | -4.47% (inactive) | 
C[N+](C)(C)CC#CCN1CCCC1=O | -9.48% (inactive) | 
O=[N+]([O-])/C=C/c1ccc2c(c1)OCO2 | -4.66% (inactive) | 
C=CCN=C=S | -2.76% (inactive) | 
O=C(NC(=O)c1c(F)cccc1F)Nc1ccc(Cl)c(Oc2ncc(C(F)(F)F)cc2Cl)c1 | -7.63% (inactive) | 
CCCN1CCc2cc(O)cc3c2[C@H]1Cc1ccc(O)c(O)c1-3 | -7.69% (inactive) | 
C[Se]C[C@H](N)C(=O)O | -5.77% (inactive) | 
CC12NC(Cc3ccccc31)c1ccccc12 (stereo not given) |  | inactive
C[C@]12CCC(=O)C[C@@H]1CC[C@@H]1[C@@H]2CC[C@]2(C)[C@@H](O)CC[C@@H]12 | -8.29% (inactive) | 
FC(F)OC(F)(F)C(F)Cl (stereo not given) | 3.21% (inactive) | 
CCn1cnc2c(Nc3cccc(Cl)c3)nc(N[C@@H]3CCCC[C@@H]3N)nc21 | -14% (inactive) | 
CNC(=O)OCC[N+](C)(C)C | -1.36% (inactive) | 
CC(N)[C@H](O)c1ccc(O)c(O)c1 (stereo not given in full) | -2.21% (inactive) | 
CC(=O)O[C@H]1CC[C@H]2[C@@H]3CCC4=CC(=O)CCC4=C3C=C[C@]12C | -19.2% (inactive) | 
Cn1sc(Cl)cc1=O | -0.0824% (inactive) | 
c1ccc2c(c1)[I+]c1ccccc1-2 | -9.05% (inactive) | 
Oc1cc(Cl)c(Cl)cc1Cl | -13.5% (inactive) | 

SMILES | activity change, negative = inhibition | Potency
CCNC(C)Cc1cccc(C(F)(F)F)c1 (stereo not given) | -3.06% (inactive) | 
CCN(CCCl)Cc1ccccc1Br | -5.88% (inactive) | 
CCOC(=O)c1ccccc1C(=O)OCC | -6.46% (inactive) | 
O=S1(=O)N(CCN2CC=C(c3c[nH]c4cc(F)ccc34)CC2)c2cccc3c2N1CCC3 | -8.58% (inactive) | 
CCCN(CCC)CCc1ccc(O)c(O)c1 | -7.63% (inactive) | 
c1ccc2cc(CC3=NCCN3)ccc2c1 |  | inactive
O=c1c2ccccc2[se]n1-c1ccccc1 |  | inactive
Oc1cccc[c]1[Hg][Cl] |  | 44.7 µM (active)
N[C@@H](Cn1oc(=O)[nH]c1=O)C(=O)O |  | inactive
C[N+]1(C)CCc2cc3c(cc2[C@H]1[C@@H]1OC(=O)c2c1ccc1c2OCO1)OCO3 | 2.13% (inactive) | 
CC1(C(=O)O)C2CCC(O2)C1(C)C(=O)O (stereo not given) | -8.77% (inactive) | 
O=C1CN(O)C(c2ccccc2)=c2cc(Cl)ccc2=N1 | -7.12% (inactive) | 
CNc1ccc2oc(C[C@H]3O[C@@]4(CC[C@H]3C)O[C@H]([C@H](C)C(=O)c3ccc[nH]3)[C@H](C)C[C@H]4C)nc2c1C(=O)O | -21.4% (inactive) | 
CC(N)c1cccc(Cl)c1Cl (stereo not given) | -9.31% (inactive) | 
COc1ccc2c3c1O[C@H]1C(=O)CC[C@H]4[C@@H](C2)N(C)CC[C@]314 | -8.03% (inactive) | 
NCC(CP(=O)(O)O)c1ccc(Cl)cc1 (stereo not given) | 3.43% (inactive) | 
CCCN(CCC)C1Cc2cc(OC)c(OC)cc2C1 | 5.95% (inactive) | 
CN(N=O)c1cc(O)ccc1O | -2.24% (inactive) | 
[Cl-].[Cl-].[Hg+2] |  | 3.98 µM (active)
COC(=O)N1CCN(C(=O)Cc2ccc(Cl)c(Cl)c2)C(CN2CCCC2)C1 (stereo not given) | -0.0992% (inactive) | 
